# Inconclusive results are not listed. Entries that show only a call come without a potency. The source made the active and inactive calls. Unless noted, calls follow the shape of the full dose curve.
# Key:
# [1] = target: Ferritin light chain (Equus caballus) (UniProt P02791); assay: qHTS Validation Assay for Identification of Novel General Anesthetics (AID 2323; active = well fitted curve in the direction sought with a large enough effect; an effect the other way counts as inactive or inconclusive)
# Summary of the method: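 Horse-spleen apoferritin (10 uM) in PBS with 50% saturated 1-aminoanthracene; compounds pin-transferred, 10 min at room temperature. Fluorescence read at 380/535 nm, normalized to free 1-AMA and 1-AMA/apoferritin values; four-parameter Hill fit.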
# [2] = target: ATP-dependent DNA helicase Q1 (Homo sapiens) (UniProt P46063); assay: qHTS Validation Assay for Inhibitors of RecQ-Like Dna Helicase 1 (RECQ1) (AID 2353; active = well fitted curve in the direction sought with a large enough effect; an effect the other way counts as inactive or inconclusive; also: potency is read from the fitted curve at half-maximal effect)
# Summary of the method: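 RECQ1T1 50 nM; forked duplex (20 bp + 30-nt ss tails) 200 nM, ATP 2 mM final; pH 8.0, 2 mM MgCl2, 2.5 ug/ml poly(dI-dC); 15 min compound preincubation; discontinuous kinetic read over 2 h at RT.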
# [3] = target: RecQ-like DNA helicase BLM (Homo sapiens) (UniProt P54132); assay: qHTS Validation Assay for Inhibitors of Bloom's syndrome helicase (BLM) (AID 2364; active = well fitted curve in the direction sought with a large enough effect; an effect the other way counts as inactive or inconclusive)
# Summary of the method: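 50 nM BLM preincubated 15 min at room temperature with compound in pH 8.0 Tris buffer containing 2.5 ug/ml poly(dI-dC); started with 200 nM TAMRA/BHQ-2 forked duplex and 2 mM ATP (final). Unwinding read as TAMRA fluorescence increase, two reads 2 h apart.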
# [4] = Cytometric Cell-Based qHTS for Inhibitors of the mTORC1 Signaling Pathway in MEF (Tsc2-/-, p53-/-) Cells (AID 2660; active = well fitted curve in the direction sought with a large enough effect; an effect the other way counts as inactive or inconclusive;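 also: Tsc2 and p53 null MEFs carrying empty vector with compound for 24 h; percent of cells above a phospho-rpS6 to PI ratio cutoff in each well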)
# Summary of the method: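 Readout: Alexa-488 phospho-rpS6 (Ser235/236) intensity divided by PI intensity, thresholded against 7.5 nM rapamycin wells and reported as % positive cells. PI cell count served as the viability measure. Compound exposure was 24 hrs at 37 degree Celsius.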
# [5] = High Content Imaging Cell-Based qHTS for Inhibitors of the mTORC1 Signaling Pathway in MEF (Tsc2-/-, p53-/-) Cells (AID 2666; active = well fitted curve in the direction sought with a large enough effect; an effect the other way counts as inactive or inconclusive;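 also: percent of cells scored positive for phospho-rpS6 Ser235/236 immunostaining by imaging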); settings: at 38.3 µM (top of the series)
# Summary of the method: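 MEF Tsc2-/- p53-/- (empty vector), DMEM/10% FBS; cpd 24 h 37 °C; PFA fix, Alexa-488 p-rpS6 S235/236 Ab, Hoechst; imaged; rapamycin-defined inhibition; % positive cells/well.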
# [6] = High Content Imaging Cell-Based qHTS for Inhibitors of the mTORC1 Signaling Pathway in MEF Cells (AID 2667; active = well fitted curve in the direction sought with a large enough effect; an effect the other way counts as inactive or inconclusive;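 also: Tsc2-/- p53-/- MEFs stably re-expressing wild-type Tsc2 exposed 24 h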)
# Summary of the method: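 Read-out is the share of phospho-rpS6-positive cells per well, from Hoechst-normalized Alexa-488 Ser235/236 staining imaged on IN Cell. Cells: WT Tsc2-expressing Tsc2-/-, p53-/- MEFs exposed to compound for 24 hrs.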
# [7] = Cytometry Cell-Based qHTS for Inhibitors of the mTORC1 Signaling Pathway in MEF cells (AID 2668; active = well fitted curve in the direction sought with a large enough effect; an effect the other way counts as inactive or inconclusive;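 also: Tsc2-/- p53-/- mouse embryonic fibroblasts stably re-expressing wild-type Tsc2; percent cells positive for phospho-rpS6 Ser235/236 relative to propidium iodide stain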)
# Summary of the method: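 MEFs (Tsc2-/-, p53-/- stably expressing WT Tsc2) treated 24 h at 37 degree Celsius, fixed, stained with Alexa-488 anti-phospho-rpS6 Ser235/236 and propidium iodide; Acumen laser scanning. Reported as % positive cells, phospho-S6 normalized to PI.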
# [8] = Validation screen for inhibitors of Lassa infection (AID 463096)
# [9] = Validation screen for small molecules that induce DNA re-replication in MCF 10A normal breast cells (AID 463097; active = well fitted curve in the direction sought with a large enough effect; an effect the other way counts as inactive or inconclusive; also: nearly all actives have a fitted effect of over 60% in size)
# Summary of the method: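 MCF 10A cells exposed to compound 48 hr at 37 C, 5% CO2, then Hoechst-stained 40 min. Laser-scanning imaging of nuclear DNA content (405 nm ex, 500-530 nm em); re-replication scored as rise in nuclei with elevated fluorescence intensity.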
# [10] = qHTS Assay for Identification of Small Molecule Inducers of Hypoxia Response (AID 2120; active = well fitted curve in the direction sought with a large enough effect in the signal ratio, with a control signal flat, not every such curve was filed as active; the % refers to the signal ratio)
# Summary of the method: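 Reporter induction read as the CCF4 blue/green (460nm/530nm) emission ratio after 2.5 h dye loading at room temperature. ME-180 HRE-beta-lactamase cells received titrated compounds for 17 h at 37 degrees Celsius; AC50 values derived.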
# Chain of Ferritin light chain (Equus caballus) (P02791 2-175 limits assumed): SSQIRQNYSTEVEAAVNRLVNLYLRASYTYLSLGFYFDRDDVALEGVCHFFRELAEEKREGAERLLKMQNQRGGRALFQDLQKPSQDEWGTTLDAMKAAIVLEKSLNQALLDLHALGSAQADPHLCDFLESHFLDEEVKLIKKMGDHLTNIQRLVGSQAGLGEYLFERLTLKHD
# Chain of ATP-dependent DNA helicase Q1 (Homo sapiens) (P46063 whole entry, looked up): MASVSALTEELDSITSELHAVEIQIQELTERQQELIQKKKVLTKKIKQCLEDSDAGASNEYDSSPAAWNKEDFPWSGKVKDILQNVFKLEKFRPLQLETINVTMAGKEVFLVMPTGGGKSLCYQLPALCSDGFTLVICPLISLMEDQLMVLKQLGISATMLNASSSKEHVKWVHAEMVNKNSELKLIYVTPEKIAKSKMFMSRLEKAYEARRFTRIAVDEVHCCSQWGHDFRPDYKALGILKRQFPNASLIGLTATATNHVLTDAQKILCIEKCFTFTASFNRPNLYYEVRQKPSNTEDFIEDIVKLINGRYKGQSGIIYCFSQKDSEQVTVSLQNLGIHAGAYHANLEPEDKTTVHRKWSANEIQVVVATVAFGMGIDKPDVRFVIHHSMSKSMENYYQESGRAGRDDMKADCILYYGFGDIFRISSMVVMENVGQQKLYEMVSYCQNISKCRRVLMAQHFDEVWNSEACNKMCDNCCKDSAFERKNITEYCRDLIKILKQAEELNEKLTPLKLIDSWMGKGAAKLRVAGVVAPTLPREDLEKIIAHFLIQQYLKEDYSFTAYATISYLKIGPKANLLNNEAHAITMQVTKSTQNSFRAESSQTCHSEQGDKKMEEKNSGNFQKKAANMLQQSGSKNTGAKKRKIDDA
# Chain of RecQ-like DNA helicase BLM (Homo sapiens) (P54132 whole entry, looked up): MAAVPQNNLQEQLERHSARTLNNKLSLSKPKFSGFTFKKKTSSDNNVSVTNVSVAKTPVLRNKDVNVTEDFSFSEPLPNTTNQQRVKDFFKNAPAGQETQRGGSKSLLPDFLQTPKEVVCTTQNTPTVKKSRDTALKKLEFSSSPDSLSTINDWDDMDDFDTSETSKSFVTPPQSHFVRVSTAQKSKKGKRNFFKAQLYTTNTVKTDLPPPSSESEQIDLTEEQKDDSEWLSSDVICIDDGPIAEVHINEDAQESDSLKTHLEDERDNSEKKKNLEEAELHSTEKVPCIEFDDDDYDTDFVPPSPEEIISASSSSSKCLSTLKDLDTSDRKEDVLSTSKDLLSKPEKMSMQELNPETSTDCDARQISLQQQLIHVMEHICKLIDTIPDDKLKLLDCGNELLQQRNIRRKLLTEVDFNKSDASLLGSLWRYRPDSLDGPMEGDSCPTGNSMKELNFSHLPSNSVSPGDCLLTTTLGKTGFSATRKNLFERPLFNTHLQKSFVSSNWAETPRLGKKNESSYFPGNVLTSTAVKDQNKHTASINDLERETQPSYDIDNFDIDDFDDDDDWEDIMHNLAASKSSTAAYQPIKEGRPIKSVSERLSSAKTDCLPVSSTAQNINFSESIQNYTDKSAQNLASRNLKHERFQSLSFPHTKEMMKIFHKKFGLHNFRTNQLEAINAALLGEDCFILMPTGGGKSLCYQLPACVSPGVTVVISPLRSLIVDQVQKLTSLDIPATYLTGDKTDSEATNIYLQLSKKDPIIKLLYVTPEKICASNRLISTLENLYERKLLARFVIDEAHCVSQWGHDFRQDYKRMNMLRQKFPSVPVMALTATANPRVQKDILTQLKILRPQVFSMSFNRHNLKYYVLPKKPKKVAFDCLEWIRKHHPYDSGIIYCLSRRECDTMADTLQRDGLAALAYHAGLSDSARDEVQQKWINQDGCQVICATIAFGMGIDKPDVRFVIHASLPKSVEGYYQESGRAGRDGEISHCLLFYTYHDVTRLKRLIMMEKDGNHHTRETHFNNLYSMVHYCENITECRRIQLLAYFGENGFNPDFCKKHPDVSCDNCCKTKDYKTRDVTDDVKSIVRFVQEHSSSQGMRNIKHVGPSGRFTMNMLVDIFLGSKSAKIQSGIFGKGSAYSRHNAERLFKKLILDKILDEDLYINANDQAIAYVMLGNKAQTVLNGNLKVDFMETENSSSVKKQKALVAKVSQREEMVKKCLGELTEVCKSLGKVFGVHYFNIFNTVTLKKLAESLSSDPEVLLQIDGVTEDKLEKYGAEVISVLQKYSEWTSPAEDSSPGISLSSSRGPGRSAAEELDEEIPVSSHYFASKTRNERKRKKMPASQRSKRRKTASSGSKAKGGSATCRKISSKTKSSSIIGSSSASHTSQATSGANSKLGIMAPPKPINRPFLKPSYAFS
structure (smiles),measurement,setting,value
CC(C)N(CCC(C(N)=O)(c1ccccc1)c1ccccn1)C(C)C (stereo not drawn),outcome,[1],inactive
same,Potency,[2],inactive
same,outcome,[3],inactive
same,outcome,[4],inactive
same,outcome,[5],inactive
same,outcome,[6],inactive
same,outcome,[7],inactive
same,outcome,[8],inactive
same,outcome,[9],inactive
NCCc1ccc(O)cc1,outcome,[1],inactive
same,Potency,[2],inactive
same,outcome,[4],inactive
same,outcome,[5],inactive
same,outcome,[6],inactive
same,outcome,[7],inactive
same,outcome,[8],inactive
same,outcome,[9],inactive
NCCCCCC(=O)O,outcome,[8],inactive
CC(C)NNC(=O)c1ccncc1,outcome,[8],inactive
C[C@]12CCC(=O)C=C1CC[C@@H]1[C@@H]2CC[C@@]2(C)[C@H]1CC[C@]2(C)O,outcome,[10],inactive
CC(=O)OCC(=O)[C@@]1(O)CC[C@H]2[C@@H]3CCC4=CC(=O)CC[C@]4(C)[C@H]3C(=O)C[C@@]21C,outcome,[8],inactive
C[C@]12CCC(=O)C=C1CC[C@@H]1[C@@H]2CC[C@]2(C)C(=O)CC[C@@H]12,outcome,[1],inactive
same,Potency,[2],inactive
same,outcome,[8],inactive
same,outcome,[9],inactive
C=C(C)[C@H]1CN[C@H](C(=O)O)[C@H]1CC(=O)O,outcome,[1],inactive
same,Potency,[2],inactive
same,outcome,[4],inactive
same,outcome,[5],inactive
same,outcome,[6],inactive
same,outcome,[7],inactive
same,outcome,[8],inactive
same,outcome,[9],inactive
CCOC(=O)CC(SP(=S)(OC)OC)C(=O)OCC (stereo not drawn),outcome,[10],inactive
CCCCC/C=C\C/C=C\C/C=C\C/C=C\CCCC(=O)NCC(=O)O,outcome,[1],inactive
same,Potency,[2],3.98 µM (active)
same,outcome,[3],inactive
same,outcome,[4],inactive
same,outcome,[5],inactive
same,outcome,[6],inactive
same,outcome,[7],inactive
same,outcome,[8],inactive
same,outcome,[9],inactive
CCC(C)(C)c1ccc(O)cc1,outcome,[10],inactive
CC(C)NCC(O)c1ccc(NS(C)(=O)=O)cc1 (stereo not drawn),outcome,[8],inactive
Cc1ncsc1CCCl,outcome,[4],inactive
same,outcome,[5],inactive
same,outcome,[6],inactive
same,outcome,[7],inactive
CCCC(C)(COC(N)=O)COC(N)=O,outcome,[10],inactive
NC(N)=Nc1nc(CSCC/C(N)=N/S(N)(=O)=O)cs1,outcome,[8],inactive
Nc1ccc(S(=O)(=O)Nc2ccnn2-c2ccccc2)cc1,outcome,[8],inactive
NC/C=C/C(=O)O,outcome,[8],inactive
O=C(NCC1CCCCN1)c1cc(OCC(F)(F)F)ccc1OCC(F)(F)F (stereo not drawn),outcome,[8],inactive
CN=C(NC#N)Nc1ccc(C2=NNC(=O)CC2C)cc1 (stereo not drawn),outcome,[8],inactive
COc1ccc2[nH]cc(CCNC(C)=O)c2c1,outcome,[8],inactive
COc1ccc(C2CNC(=O)C2)cc1OC1CCCC1 (stereo not drawn),outcome,[8],inactive
C[C@](N)(Cc1ccc(O)cc1)C(=O)O,outcome,[8],inactive
CNC[C@H](O)c1cccc(O)c1,outcome,[8],inactive
CC(=O)Oc1cc(C(C)C)c(OCCN(C)C)cc1C,outcome,[8],inactive
CC(C)(Oc1ccc(C2CC2(Cl)Cl)cc1)C(=O)O (stereo not drawn),outcome,[8],inactive
CO/N=C(\C(=O)N[C@@H]1C(=O)N2C(C(=O)O)=C(COC(C)=O)CS[C@H]12)c1csc(N)n1 (stereo in doubt),outcome,[8],inactive
NC1CCN(c2cccc(Cl)n2)CC1,outcome,[8],inactive
NC(N)=NC(=O)Cc1c(Cl)cccc1Cl,outcome,[8],inactive
Cc1cnc(NC(=O)C2=C(O)c3ccccc3S(=O)(=O)N2C)s1,outcome,[8],inactive
O=c1[nH]c(=O)n([C@H]2C[C@H](O)[C@@H](CO)O2)cc1Br,outcome,[8],inactive
CC(=O)c1ccc(S(=O)(=O)NC(=O)NC2CCCCC2)cc1,outcome,[8],inactive
COCCOC(=O)C1=C(C)NC(C)=C(C(=O)OC(C)C)C1c1cccc([N+](=O)[O-])c1 (stereo not drawn),outcome,[8],inactive
NCCS(=O)(=O)O,outcome,[8],inactive
C[C@]12CCC(=O)C=C1CC[C@@H]1[C@@H]2[C@@H](O)C[C@@]2(C)[C@H]1CC[C@]2(O)C(=O)COC(=O)CCC(=O)O,outcome,[8],inactive
c1ccc2c(c1)CCCC2C1=NCCN1 (stereo not drawn),outcome,[8],inactive
CCn1cc(C(=O)O)c(=O)c2cc(F)c(N3CCNC(C)C3)c(F)c21 (stereo not drawn),outcome,[8],inactive
NC(=O)N1c2ccccc2C=Cc2ccccc21,outcome,[8],inactive
C[C@H]1O[C@@H](n2cc(F)c(=O)[nH]c2=O)[C@H](O)[C@@H]1O,outcome,[8],inactive
CCCCCCCCCCCCCCCC(=O)NCCO,outcome,[8],inactive
CN=C(NC#N)NCCSCc1nc[nH]c1C,outcome,[8],inactive
CCN(CC)CC#CCOC(=O)C(O)(c1ccccc1)C1CCCCC1 (stereo not drawn),outcome,[8],inactive
Cc1ccc(Cl)c(Nc2ccccc2C(=O)O)c1Cl,outcome,[8],inactive
CC(=O)OCC1=C(C(=O)O)N2C(=O)[C@@H](NC(=O)Cc3cccs3)[C@H]2SC1,outcome,[8],inactive
O=c1c(-c2ccc(O)cc2)coc2cc(O)cc(O)c12,outcome,[8],inactive
CCN(CC)CCOC(=O)c1ccc(N)cc1,outcome,[8],inactive
CCN1CCC[C@H]1CNC(=O)c1c(O)c(Cl)cc(Cl)c1OC,outcome,[8],inactive
O=C(O)CCCCCCCC(=O)O,outcome,[8],inactive
COc1ccc2cc([C@H](C)C(=O)O)ccc2c1,outcome,[8],inactive
CC[N+](CC)(CC)CCOc1cccc(OCC[N+](CC)(CC)CC)c1OCC[N+](CC)(CC)CC,outcome,[8],inactive
NC(=O)c1ncn([C@@H]2O[C@H](CO)[C@@H](O)[C@H]2O)c1O,outcome,[8],inactive
NC(Cc1ccc(Cl)cc1)C(=O)O (stereo not drawn),outcome,[8],inactive
Cc1scc2c1N(C(=O)CN1CCN(C)CC1)c1ccccc1NC2=O,outcome,[8],inactive
